Bioassay records deposited in PubChem by The Scripps Research Institute Molecular Screening Center.
Shown are actives, neighbours in structure and some others; about 4.1% of the full set was active somewhere.
DAX1 inh-1: inhibitors of human orphan nuclear receptor DAX1 (NR0B1). P51843. HEK293 Gal4-DAX1 luciferase reporter, luminescence. inhibition, % at 6.75 µM. hit rate 0.99% among 340,000. AID 504766;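 active means inhibition above the mean over all tested compounds plus 3 SD, cut at about 4.2% in these data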;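 further: inhibition shows as a rise in luminescence from relieved DAX1 repression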
Target sequence (P51843 207-470 limits assumed): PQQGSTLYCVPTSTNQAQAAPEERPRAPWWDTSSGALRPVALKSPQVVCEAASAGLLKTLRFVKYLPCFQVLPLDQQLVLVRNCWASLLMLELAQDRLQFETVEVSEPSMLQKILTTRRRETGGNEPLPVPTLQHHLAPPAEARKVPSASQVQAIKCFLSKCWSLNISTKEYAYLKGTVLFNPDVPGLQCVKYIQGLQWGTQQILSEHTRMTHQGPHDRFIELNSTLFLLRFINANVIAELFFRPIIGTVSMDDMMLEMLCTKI
ssDAF-12 act: activators of S. stercoralis DAF-12 nuclear receptor. HEK293 ssDAF-12/GRIP1 lit1-tk-luc reporter, luminescence; % of 3 µM dafachronic acid response. hit rate 1% among 370,000. AID 652126. activation, % at 6.8 µM;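 active means activation above the mean over all tested compounds plus 3 SD, cut at about 0.9% in these data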
DAX1 inh-2: DAX1 (NR0B1) inhibition, primary screen. HEK293T StAR-luciferase reporter, SF-1/DAX-1 repression relief. hit rate 1.1% among 370,000. inhibition, % at 6.8 µM. AID 652010;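 active means inhibition above the mean over all tested compounds plus 3 SD, cut at about 3.6% in these data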;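 further: higher inhibition means more luminescence from relief of DAX-1 repression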
hcDAF-12 act: H. contortus DAF-12 activation, primary screen; activation, % at 6.8 µM; hit rate 1.4% among 370,000; HEK293 hcDAF-12 lit1-tk-luc reporter, luminescence; 0% DMSO, 100% Δ7-dafachronic acid;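 active means activation above the mean of all tested compounds plus 3 SD, cut at about 5.5% in these data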
hgDAF-12 ag: hgDAF-12 agonism, primary luciferase screen. HEK293 GAL4-hgDAF12 UAS-luciferase reporter, agonist luminescence; normalized to butyrate control. activation, % at 6.8 µM. hit rate 1.8% among 370,000;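 active means activation above a cutoff set at the mean of all screened compounds plus 3 SD, cut at about 10% in these data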
A number is an active result; . = inactive; / = not tested or not shown.

SMILES	DAX1 inh-1	ssDAF-12 act	DAX1 inh-2	hcDAF-12 act	hgDAF-12 ag
COC(=O)[C@]12C[C@H](CC(=O)NCCC(C)C)C(=O)N(Cc3ccc4c(c3)OCO4)C1=C[C@H](C(C)C)O[C@@H]2C1CC1	/	.	.	.	.
COc1ccc2oc(=O)c(C(=O)Nc3cccc(C)c3)cc2c1	.	.	.	.	.
Cc1ccc(S(=O)(=O)c2nc(Nc3ccccc3C#N)sc2Cl)cc1	.	.	.	6.3	.
c1ccc(-c2nc(-c3cccs3)[nH]c2-c2ccccc2)cc1	.	.	.	.	.
O=C(COc1ccccc1)NCC(c1ccco1)N1CCN(c2ccccc2)CC1 (configuration not stated)	.	.	.	.	11.9
CC1CCCCC1C(=O)N1CCC(Oc2cccnc2)CC1 (configuration not stated)	/	.	.	.	.
CC(Oc1ccc2c3c(c(=O)oc2c1)CCC3)C(=O)NCC1CCC(C(=O)O)CC1 (configuration not stated)	4.7	.	.	.	.
C[C@H]1[C@@H](NC(=O)c2ccc(Cl)cc2)CC[C@@]23CCCN2C(=O)CCC[C@@H]13	/	.	/	.	.
O=C1CCC(C(=O)OCC(=O)c2c[nH]c3ccccc23)=NN1	.	.	.	5.6	.
Cc1cc2c(cc1C)NC(=O)CC(c1ccccc1)=N2	.	.	.	.	12.2
CC(=O)Nc1ccc(S(=O)(=O)Nc2nc3ccc(C)cc3s2)cc1	.	.	.	.	.
COc1ccc(O)c(C(=O)c2cnc3nc4ccccc4n3c2)c1	.	.	.	6.1	.
CCn1c(/C=C/c2ccccc2[N+](=O)[O-])nc2ccccc2c1=O	.	.	.	.	.
COc1ccc(C(=O)C[n+]2cc(Br)cc3ccccc32)cc1[N+](=O)[O-]	.	1.0	.	5.9	.
CN(C)S(=O)(=O)c1ccc(C(=O)Nc2ccccn2)cc1	.	.	.	.	10.5
O=C(CN(C(=O)OCC1c2ccccc2-c2ccccc21)[C@@H](Cc1ccccc1)C(=O)O)OCc1ccc(C(=O)NCc2ccccc2)cc1	/	.	.	.	.
O=C(Cn1cc2c(n1)CCCCC2)N1CCc2ccccc21	.	.	.	6.3	.
COc1ccc(C(=O)C(=NN)c2ccccc2)cc1	.	.	.	.	12.3
CCN1CCCC1CN(Cc1cc2cc(C)ccc2[nH]c1=O)C(=O)Nc1ccccc1OC (configuration not stated)	.	.	4.0	.	.
CCCCn1c(N)c(N(CCOC)C(=O)c2cc(-c3ccccc3)nc3ccccc23)c(=O)[nH]c1=O	7.0	.	.	.	.
Cc1ccsc1C(=O)N/N=C/C=C/c1ccccc1[N+](=O)[O-]	.	.	.	.	.
COc1ccc(-c2coc3cc(O)c(OC)cc3c2=O)cc1	.	.	.	.	.
O=C(c1ccc(Cl)c(Cl)c1)N1CCN(c2ccnc3cc(Cl)ccc23)CC1	/	.	/	.	.
Cn1c(=O)cc(NCc2ccccc2)[nH]c1=O	.	.	.	.	.
Cc1cc(C)c2c(c1)/C(=N/NC(=S)Nc1ccc(F)cc1)CCC2	.	.	.	.	.
SMILES	DAX1 inh-1	ssDAF-12 act	DAX1 inh-2	hcDAF-12 act	hgDAF-12 ag
C/C(=C\C(=O)N1CCc2ccccc21)C(=O)O	4.3	.	.	.	.
NC(=Nc1nc(-c2ccccn2)cc2ccccc12)c1ccccn1	.	.	.	.	.
CCOc1cc(/C=C(\C#N)c2nc3ccccc3[nH]2)ccc1OC(C)C(=O)O (configuration not stated)	.	.	.	.	.
Cc1csc(SCC(=O)c2cc(C)n(Cc3cccs3)c2C)n1	.	.	.	.	.
COc1ccccc1NC(=O)Nc1nc(CC(=O)NCc2cccnc2)cs1	4.8	.	.	.	.
Cc1ccc2occ(/C=N/NC(=O)[C@@H](N)Cc3ccccc3)c(=O)c2c1	5.3	.	.	.	.
c1ccc(Cn2c(SCC3CCCCC3)nnc2-c2cccnc2)cc1	/	.	.	.	.
Cc1cccc(NC(=O)Cn2c(O)c(N=NC(=O)c3ccccc3O)c3ccccc32)c1	.	.	.	6.0	.
CC(C)CN1C(=O)[C@@]2(CC(=O)N(C)C2c2ccccc2)c2cc(-n3cc(-c4ccccc4)nn3)ccc21 (some centres not stated)	/	.	.	.	.
COc1ccc(-c2cc3ccc(O)cc3oc2=O)cc1OC	.	.	.	5.8	.
O=C(COC(=O)c1c[nH]c2ccccc12)Nc1ccccc1	.	.	.	.	.
Cc1ccc(/C=N\NC(=O)CN2CCN(S(=O)(=O)c3ccc(Br)cc3)CC2)s1	/	.	.	.	.
O=C1C2CCC(C2)C1CN1CCOCC1 (configuration not stated)	.	1.8	.	.	.
CC1CCCC(NC(=O)CSc2ncccc2C(=O)O)C1C (configuration not stated)	.	1.2	.	.	.
O=C(N/N=C/c1ccncc1)NC1CCCCC1	5.9	.	.	.	.
Cc1cc(C)n(-c2ccc(C(=O)Nc3cccnc3Cl)cc2)n1	.	.	.	.	.
COc1cccc(Cn2cc(COC(=O)NCCc3ccccc3)nn2)c1	/	.	.	.	.
COC(=O)[C@]12C[C@H](CC(=O)NCC3CCCCC3)C(=O)N(Cc3ccco3)C1=C[C@H](C1CCCC1)O[C@@H]2C	/	.	.	.	.
Cc1cc(C)n(-c2nc3ccccc3[nH]c2=O)n1	4.3	.	.	.	.
Cn1ncc(Br)c1C(=O)N1CCc2ccccc21	.	.	.	.	.
O=C1Nc2ccccc2N(O)N1c1ccc(S(=O)(=O)Nc2ccccn2)cc1	.	0.9	.	.	.
Cc1cc(C(=O)CN2C(=O)C3CC=CCC3C2=O)c(C)n1-c1ccccc1 (configuration not stated)	.	.	.	.	11
Cc1c(C(=O)NCc2ccccc2C(F)(F)F)sc(=O)n1Cc1ccc2c(c1)OCO2	/	.	.	.	.
Cc1cccc(C(=O)N/N=C/c2coc3ccccc3c2=O)c1	.	.	.	.	.
CC(C)[C@H](N)C(=O)N[C@@H](Cc1ccccc1)C(=O)N1CCC2CCN(S(=O)(=O)c3ccccc3)CC21 (some centres not stated)	/	.	.	.	.
SMILES	DAX1 inh-1	ssDAF-12 act	DAX1 inh-2	hcDAF-12 act	hgDAF-12 ag
O=C(Nc1nnc(-c2ccccc2F)s1)c1cccnc1	5.1	.	.	.	.
COc1cc(/C=N/n2cnnc2)ccc1OCC(=O)N1CCOCC1	4.9	.	.	.	.
CCCCCCSc1ccc(-c2nc3ccccn3c2NCCCC)cc1	.	.	.	.	.
Cc1cc2nc(-c3ccc(Cl)cc3)c(CC3CCCCC3)n2c(C)c1Br	/	1.4	.	6.1	.
N#Cc1ccccc1OCC(=O)NCC1(N2CCCCC2)CCCCC1	.	1.5	.	.	.
CC(=N/O)/C(C)=N\NC(=O)c1ccccn1	.	.	.	.	13.2
CCC[C@H]1[C@@H](OC(=O)Oc2ccc([N+](=O)[O-])cc2)CC[C@@]23CCCN2C(=O)CCC[C@@H]13	/	.	/	.	.
CC(C)CN1CN2Cc3ccccc3C2CS1(=O)=O (configuration not stated)	/	.	.	.	.
COc1cc(-n2c(C)nc3cc(C(=O)N4CC(C)CC(C)C4)ccc32)cc(OC)c1OC (configuration not stated)	/	.	.	.	.
COC(=O)[C@@]12CCCCC=C1N(CCc1ccc(Cl)cc1)C(=O)[C@H]2CC(=O)NCc1cccc(C(F)(F)F)c1	/	.	.	.	.
CC(C)C[C@H](NC(=O)c1ccccn1)C(=O)N1CCC[C@H]1C(=O)NCc1ccccc1	/	.	.	.	.
O=C(NC1CCCCN(Cc2cccc(F)c2)C1=O)c1ccc(-c2ccccc2)cc1 (configuration not stated)	/	.	.	.	.
CN(C)S(=O)(=O)c1cccc(C(=O)NCCNC(=O)c2cccc(S(=O)(=O)N(C)C)c2)c1	.	.	.	.	.
Cc1ccc(/C=N/n2c(C)nc3ccccc3c2=O)o1	4.5	.	.	.	.
O=C(C[n+]1cc(Br)cc2ccccc21)c1ccccc1	.	.	.	.	.
COc1cc(NC(=O)C(C)C)ccc1NC(=O)c1cc2ccccc2o1	6.1	.	.	.	.
COc1cccc(C(=O)Nc2nnc(C3CCCO3)s2)c1 (configuration not stated)	.	1.0	.	.	.
